A short description of test [1]: qHTS drug screen for cell cycle checkpoint inhibitors in PARPi-resistant BRCA-mutant ovarian cancer cell lines. (AID 1963452; calls by dose curve). Particulars: PEO1/OlaR viability, CellTiter-Glo luminescence, 96 h, stronger effect = lower value. Summed up: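 PEO1, PEO4 and PEO1/OlaR ovarian cancer cells, 600 per well, exposed 96 h at 37C to a dilution series. Viability read by CellTiter-Glo luminescence, normalized to DMSO and empty wells; activity summarized as Z-AUC.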
(qHTS replaces the single test concentration by a dilution series.)

A short description of test [2]: qHTS profiling for inhibitors of Plasmodium falciparum proliferation (AID 504749).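 Note: 0% = DMSO vehicle and full inhibition = artemisinin control; nearly all actives have a fitted effect of over 60% in size.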 Particulars: P. falciparum in erythrocytes, SYBR Green DNA, 72 h. The procedure, abridged:
(§1)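 Fluorescence of SYBR Green-bound parasite DNA, read at 485/535 nm, served as the growth measure. Infected erythrocytes were cultured with compound 72 h; artemisinin (0.29 uM) and DMSO wells defined the normalization range.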

Test [3] concerns 3D7. The description is as above. The conditions noted are these: P. falciparum in erythrocytes, SYBR Green DNA, 72 h; series mostly up to 28.7 µM. Summed up:
as §1

For test [4], the system named is 7G8. The description is as above. The conditions noted are these: P. falciparum in erythrocytes, SYBR Green DNA, 72 h; series mostly up to 28.7 µM. Summed up:
as §1

Test [5] concerns AA1029. The description is as above. The conditions noted are these: P. falciparum in erythrocytes, SYBR Green DNA, 72 h; series mostly up to 28.7 µM. The procedure, abridged: as §1
For test [6], the system named is AS120. Described as above. Particulars: P. falciparum in erythrocytes, SYBR Green DNA, 72 h; series mostly up to 28.7 µM. Summed up: as §1
The test system of test [7] is ATS189. The test is described as above. Particulars: P. falciparum in erythrocytes, SYBR Green DNA, 72 h; series mostly up to 28.7 µM. Summed up:
as §1

In test [8] the test system is ATS95. The description is as above. The conditions noted are these: P. falciparum in erythrocytes, SYBR Green DNA, 72 h; series mostly up to 28.7 µM. The procedure, abridged:
as §1

Test [9] relates to C2A. Described as above. The conditions noted are these: P. falciparum in erythrocytes, SYBR Green DNA, 72 h; series mostly up to 28.7 µM. Summed up: as §1
In test [10] the test system is CP185. The test is described as above. Particulars: P. falciparum in erythrocytes, SYBR Green DNA, 72 h; series mostly up to 28.7 µM. Summed up:
as §1

The test system of test [11] is CP191. The test is described as above. The conditions noted are these: P. falciparum in erythrocytes, SYBR Green DNA, 72 h; series mostly up to 28.7 µM. Summed up:
as §1

Test [12] has as its system CP192. Described as above. The conditions noted are these: P. falciparum in erythrocytes, SYBR Green DNA, 72 h; series mostly up to 28.7 µM. The procedure, abridged:
as §1

Test [13] relates to CP194. The test is described as above. The conditions noted are these: P. falciparum in erythrocytes, SYBR Green DNA, 72 h; series mostly up to 28.7 µM. The procedure, abridged: as §1
Test [14] deals with CP201. Described as above. The conditions noted are these: P. falciparum in erythrocytes, SYBR Green DNA, 72 h; series mostly up to 28.7 µM. The procedure, abridged: as §1
Test [15] has as its system CP203. The description is as above. Particulars: P. falciparum in erythrocytes, SYBR Green DNA, 72 h; series mostly up to 28.7 µM. Summed up:
as §1

The test system of test [16] is CP211. Described as above. The conditions noted are these: P. falciparum in erythrocytes, SYBR Green DNA, 72 h; series mostly up to 28.7 µM. The procedure, abridged: as §1
The subject of test [17] is CP215. Described as above. The conditions noted are these: P. falciparum in erythrocytes, SYBR Green DNA, 72 h; series mostly up to 28.7 µM. Summed up:
as §1

Setting [18] is: measured here: PEO1 parental Z-AUC.
The mark [19] stands for this setting: at 28.7 µM (top of the series), parasite line A.
The mark [20] stands for this setting: at 28.7 µM (top of the series), parasite line B.

The structures appear in SMILES notation. Results filed as inconclusive are left out. Calls of active or inactive are those of the source. Unless noted, calls come from the whole dose curve; as a rule, active = well fitted inhibition curve with a large enough effect; inconclusive = small, poorly fitted or top-dose-only effect; inactive = flat fitted curve, though single readings scatter.

With `O=C(O)/C=C/c1ccc(Cn2ccnc2)cc1`, the Z-AUC is 1.62 (inactive) in test [1], 1.73 in test [1] (setting [18]) and 2.28 in test [1] (measured here: PEO4 Z-AUC).
For `C/C=C/C(=O)N(CC)c1ccccc1C`, in that order: 0.904 (inactive), 0.852 and 0.821.
The matching figures for `COc1ccc(-c2cc(=O)c3c(O)cc(O[C@@H]4O[C@H](CO[C@@H]5O[C@@H](C)[C@H](O)[C@@H](O)[C@H]5O)[C@@H](O)[C@H](O)[C@H]4O)cc3o2)cc1O`: 1.88 (inactive), 1.52 and 0.98.
Take `CCCCCCCCCCCCCCCCCCO`: the activity, negative = inhibition was 2.93% (inactive) in test [2] (setting [19]) and 2.31% (inactive) in test [2] (setting [20]). The Potency entry in test [3], in test [4], in test [5], in test [6], in test [7] and in [8] was “inactive” each time. Further, the Potency result in test [9], in [10], in [15] and in test [17] was “inactive” throughout. In addition, the call in test [11], in [12], in test [13], in [14] and in [16] was inactive.
For the compound `Cc1ccsc1C(=CCCN1CCC[C@@H](C(=O)O)C1)c1sccc1C`, the results for the Z-AUC in [1], in test [1] (setting [18]) and in [1] (measured here: PEO4 Z-AUC) were -0.0792 (inactive), 0.789 and 0.901, respectively. The activity, negative = inhibition in test [2] (setting [19]) is 0.673% (inactive); in [2] (setting [20]), 3.18% (inactive). In addition, the Potency entry in test [3], in test [4], in test [5], in test [6], in test [7] and in test [8] was “inactive” each time. Further, the Potency result in test [9], in test [10], in test [15] and in test [17] was “inactive” in each case. Further, the call in [11], in [12], in [13], in test [14] and in [16] was inactive.
With `NS(=O)(=O)c1cc2c(cc1C(F)(F)F)NCNS2(=O)=O`, the activity, negative = inhibition in [2] (at 12.8 µM (top of the series), parasite line A) was 2.71% (inactive); in test [2] (at 12.8 µM (top of the series), parasite line B), 5.88% (inactive). For the same compound, the Potency entry in [3], in [4], in test [5], in test [6], in [7] and in test [8] was “inactive” each time. The Potency entry in test [9], in test [10], in [15] and in test [17] was “inactive” throughout. Besides, the call in test [11], in [12], in test [13], in [14] and in [16] was inactive.
As to `O=c1[nH]c2cc(C(F)(F)F)c(N3CCOCC3)cc2n(CP(=O)(O)O)c1=O`, the values for the activity, negative = inhibition in test [2] (setting [19]) and in test [2] (setting [20]) were 11.3% (inactive) and -0.254% (inactive), respectively. Besides, the Potency result in test [3], in test [4], in test [5], in test [6], in test [7] and in test [8] was “inactive” each time. In addition, the Potency result in test [9], in [10], in test [15] and in test [17] was “inactive” throughout. The call in [11], in test [12], in test [13], in test [14] and in test [16] was inactive.
On to `Cc1ccccc1N=Nc1ccc(N=Nc2c(O)ccc3ccccc23)c(C)c1`, for which the activity, negative = inhibition in test [2] (setting [19]) is 3.72% (inactive); in test [2] (setting [20]) it was 9.83% (inactive). In addition, the Potency entry in test [3], in test [4], in [5], in test [6], in [7] and in [8] was “inactive” in each case. In addition, the Potency entry in [9], in test [10], in test [15] and in test [17] was “inactive” throughout. Also, the call in [11], in [12], in [13], in test [14] and in [16] was inactive.
For `O=S1(=O)OC(c2ccc(O)cc2)(c2ccc(O)cc2)c2ccccc21`, the activity, negative = inhibition in test [2] (setting [19]) is -0.266% (inactive); in [2] (setting [20]), 7% (inactive). Also, the Potency result in test [3], in test [4], in [5], in test [6], in test [7] and in test [8] was “inactive” each time. For the same compound, the Potency entry in [9], in test [10] and in [15] was “inactive” in each case. For the same compound, the result in [11], in test [12], in [13], in test [14] and in test [16] was inactive.

Source of the values: PubChem BioAssay (NCATS).
